Experimental data published in PubChem BioAssay (Tox21).
Records with an inconclusive call do not appear. The source made the active and inactive calls. Unless noted, the call rests on the fitted dose curve; in most records, active means well fitted curve in the direction sought with a large enough effect in the repeat runs; inconclusive means weak or mixed curves; inactive means no such curve, though single readings can be large; an effect the other way counts as inactive or inconclusive.

What was measured:
[1] = qHTS assay to identify small molecule antagonists of the estrogen related receptor (ERR) signaling pathway (AID 1224819;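 further: luminescence from an ERR-driven luciferase reporter measured with One-Glo reagent; series mostly up to about 46 µM; nearly all actives have a fitted effect of over 50% in size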)
How it was run: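 ERR reporter cell line (NTP) plated at 2,000 cells/well, settled 6 h at 37C/5% CO2, then exposed to LOPAC compounds for 18 h at 37C. One-Glo luciferase luminescence read after 30 min at room temperature.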

[2] = qHTS assay to identify small molecule agonists of the estrogen related receptor (ERR) signaling pathway (AID 1224820)
How it was run: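 Luminescence readout (One-Glo, 30 min RT) from NTP-supplied ERR cell line exposed to compounds for 18 h at 37 C. Cells seeded 2,000 per well and pre-incubated 6 h before pin-tool compound transfer.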

[3] = test system: estrogen-related receptor alpha (ERRalpha) with PGC-1alpha coactivator, human; experiment: qHTS assay to identify small molecule antagonists of the estrogen related receptor signaling pathway with the pleiotropic PPARgamma coactivator (PGC) (AID 1224821; calls by dose curve;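 further: series mostly up to about 46 µM; lower luminescence signal means antagonism of PGC/ERR signalling; nearly all actives have a fitted effect of over 50% in size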)
How it was run: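 PGC/ERR reporter cells; 6 h pre-incubation 37 C/5% CO2; pin-tool compound in DMSO, 18 h 37 C; One-Glo added, 30 min RT; luminescence read. qHTS antagonist mode.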

[4] = qHTS assay to identify small molecule antagonists of the estrogen related receptor signaling pathway with the pleiotropic PPARgamma coactivator (PGC) cell viability counter screen (AID 1224822; further: series mostly up to about 46 µM)
How it was run: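 Cytotoxicity in the PGC/ERR cell line is assessed with CellTiter-Fluor, read as fluorescence intensity 30 min after reagent addition, following 17.5 h compound treatment at 37 C.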

[5] = qHTS assay to identify small molecule antagonists of the estrogen related receptor (ERR) signaling pathway - cell viability counter screen (AID 1224818);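 further: series mostly up to about 46 µM; viability measured after 17.5 h of compound exposure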
How it was run: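 Quantitative high-throughput viability counter screen in ERR cells. Compounds (DMSO) incubated 17.5 h at 37 C; read-out was CellTiter-Fluor fluorescence.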

Measured: Potency

NC(CCP(=O)(O)O)C(=O)O (stereo not drawn)
not listed: [5]
inactive: all other assays above

NNC(=O)c1ccc(O)cc1
not listed: [2]
inactive: all other assays above
